Screening results as filed in PubChem BioAssay.
JMJD2A Tudor: blocks the human JMJD2A Tudor domain; O75164; AlphaScreen JMJD2A-Tudor / H3K4me3 peptide binding; Potency, µM (highest dose often 114 µM), for the others: at the highest dose activity change, negative = inhibition, most hits filed as inhibitors; hit rate 4.4% among 390,000; AID 504339; note: potency is the fitted concentration of half-maximal effect; % is set by controls: 0 for no effect and ±100 for the full control effect; nearly all actives have a fitted effect of over 50% in size
PI5P4K alpha inh: PI5P4K alpha (human) kinase inhibition | P48426 | PI5P4Kalpha enzyme, ADP-Glo luminescence, 60 min; hits give low values | max response, % | hit rate 1.2% among 330,000; active = max response of -50% or lower; inconclusive = between -30% and -50%; inactive = -30% or higher; note: value at the top dose of about 77 µM; % is set by controls: 0 for no effect and ±100 for the full control effect
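Human PI5P4Kalpha with substrate in 0.038 M HEPES pH 7.4, 0.28 mM EGTA, 0.1% CHAPS, 5% DMSO; reaction started with 5 microM ATP (final), 60 min at room temperature. ADP formed read by ADP-Glo luminescence.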
JMJD2E inh: blocks human JMJD2E demethylase activity | B2RXH2 | JMJD2E catalytic domain, FDH-coupled NADH fluorescence (FDH is formaldehyde dehydrogenase) | AID 2147 | hit rate 1.6% among 230,000 | Potency, µM (titrated, usually from 57.1 µM), for the others: top-dose activity change, negative = inhibition, most hits filed as inhibitors; active = well fitted inhibition curve with a large enough effect, not every such curve was filed as active; inconclusive = small, poorly fitted or top-dose-only effect, or another doubt; inactive = no such curve, though single readings can be large or run the other way;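 note: potency is the fitted concentration of half-maximal effect; 0% = wells with enzyme and -100% = buffer wells without enzyme; nearly all actives have a fitted effect of over 50% in size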
L3MBTL1 inh: inhibitors of human L3MBTL1. Q9Y468. AlphaScreen L3MBTL1–H3K9me1 peptide binding. Potency, µM (series often up to 57.1 µM), for inactives: at the top dose activity, negative = inhibition, actives largely listed as inhibitors. hit rate 0.66% among 230,000; note: potency is the fitted concentration of half-maximal effect; % is set by controls: 0 for no effect and ±100 for the full control effect; nearly all actives have a fitted effect of over 60% in size
Target sequence (Q9Y468 whole entry, looked up): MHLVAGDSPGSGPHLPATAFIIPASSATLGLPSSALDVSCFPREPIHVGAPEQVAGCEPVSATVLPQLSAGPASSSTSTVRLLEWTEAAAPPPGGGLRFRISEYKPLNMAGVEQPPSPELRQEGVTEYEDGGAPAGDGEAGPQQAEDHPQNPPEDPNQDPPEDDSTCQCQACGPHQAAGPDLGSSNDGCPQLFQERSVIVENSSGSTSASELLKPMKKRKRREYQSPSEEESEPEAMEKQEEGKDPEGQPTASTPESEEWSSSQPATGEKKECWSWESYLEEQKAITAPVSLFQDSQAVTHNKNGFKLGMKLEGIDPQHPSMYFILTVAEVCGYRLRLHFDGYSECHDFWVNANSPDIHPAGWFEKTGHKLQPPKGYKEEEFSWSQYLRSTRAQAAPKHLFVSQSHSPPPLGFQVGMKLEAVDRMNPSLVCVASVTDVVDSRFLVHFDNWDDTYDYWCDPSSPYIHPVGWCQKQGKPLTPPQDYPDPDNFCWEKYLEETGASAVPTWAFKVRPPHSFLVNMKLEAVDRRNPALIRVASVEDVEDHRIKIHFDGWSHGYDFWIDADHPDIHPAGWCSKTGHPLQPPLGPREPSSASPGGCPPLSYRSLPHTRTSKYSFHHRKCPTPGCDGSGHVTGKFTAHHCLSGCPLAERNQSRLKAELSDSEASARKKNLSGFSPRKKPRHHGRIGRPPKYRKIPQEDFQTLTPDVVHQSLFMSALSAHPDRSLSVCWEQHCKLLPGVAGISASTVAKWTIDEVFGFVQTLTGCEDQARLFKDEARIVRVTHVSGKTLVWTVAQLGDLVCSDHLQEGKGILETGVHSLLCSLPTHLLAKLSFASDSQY
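First, the protein-peptide complex forms for 30 min at room temperature (L3MBTL1 50 nM, biotinylated H3K9me1 peptide 75 nM). Next, compounds are pin-transferred and incubated 30 min. Finally, AlphaScreen beads are added and read after 30 min.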
HP1b chromo inh: inhibitors of HP1-beta chromodomain binding to methylated histone tails | AlphaScreen HP1-beta / biotin-H3K9me3 peptide binding | Potency, µM (doses to about 114 µM), for inactives: at the highest dose activity change, negative = inhibition, hits mostly inhibitors | hit rate 0.56% among 390,000 | AID 540317; note: potency is the fitted concentration of half-maximal effect; nearly all actives have a fitted effect of over 70% in size
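HP1-beta protein (50 nM final) preincubated 30 min at room temperature with biotinylated H3(1-18)K9me3 peptide (50 nM) in PBS pH 7.4, 0.01% Tween-20, then compound added for 30 min. AlphaScreen streptavidin donor/nickel chelate acceptor beads (10 ug/mL final), 30 min dark, luminescence read.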
BAZ2B block: BAZ2B (human) inhibition; AlphaScreen BAZ2B-H3K14Ac peptide displacement; Potency, µM (doses to about 114 µM), inactives show top-dose activity change, negative = inhibition, most hits filed as inhibitors; hit rate 4.4% among 360,000; note: potency is the fitted concentration of half-maximal effect; % is set by controls: 0 for no effect and ±100 for the full control effect; nearly all actives have a fitted effect of over 60% in size
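Inhibition is scored as reduced AlphaScreen emission. The BAZ2B/b-H3(5-23)K14Ac complex (50 nM each) in PBS pH 7.4, 0.01% Tween-20 meets compound (up to 110 uM) for 30 min at RT before bead addition.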
Active calls of the source: *; ? = inconclusive; nt = not tested or not shown; [ ] = dose if it differs, or a comment. Most compounds without a hit are left out; they make up all but 5.7% or so of the library. Unless noted, calls come from the whole dose curve; as a rule, active = well fitted inhibition curve with a large enough effect; inconclusive = small, poorly fitted or top-dose-only effect; inactive = no such curve, though single readings can be large or run the other way.

SMILES | JMJD2A Tudor | PI5P4K alpha inh | JMJD2E inh | L3MBTL1 inh | HP1b chromo inh | BAZ2B block
CC1(C)CC(=O)c2c(oc3c(Cl)cc(NS(=O)(=O)c4ccc(Cl)cc4)cc23)C1 | -14% | nt | nt | nt | 25% | 1%
CCNC(=S)NNC(=O)C(c1ccccc1)c1ccccc1 | 4% | nt | 7% | -5% | 29% | -1%
CC1=C/C(=N\OS(=O)(=O)c2ccccc2)C(C)=CC1=O | ? | -3 | 13% | nt | -57% | 35µM*
CCCCN(C(=O)COC(=O)CSc1ccc([N+](=O)[O-])cc1)c1c(N)n(CCC)c(=O)[nH]c1=O | -6% | -6 | nt | -4% | 8% | 1%
CCC(C)NC(=O)C1(NC(=O)Nc2ccccc2)CCCCC1 (stereo unspecified) | 18µM* | -28 | 0% | 16% | ? | -4%
Cc1ccc(C(=O)N/C(=C/c2ccco2)C(=O)NCCCn2ccnc2)cc1 | -7% | -10 | 7% | ? | 5% | 32µM*
C[C@@H]1CN([C@H](C)CO)C(=O)CCCn2cc(nn2)CO[C@H]1CN(C)C(=O)c1ccncc1 | nt | -3 | nt | nt | nt | nt
C=CCNCCCOc1ccc(C(C)(C)c2ccccc2)cc1 | 1.6µM* | 3 | -25% | 1% | ? | 40µM*
CC(C)(C)c1ccc(OCCCNC2CCCC2)cc1 | 20µM* | -4 | ? | 3% | -36% | 79µM*
[O-]/C(=C(\C(=S)Nc1cccc2ccccc12)[n+]1ccccc1)c1cccs1 | 79µM* | -16 | ? | ? | ? | ?
CCC(C)NCCOCCOc1ccc(Br)cc1 (stereo unspecified) | 11µM* | 5 | ? | nt | ? | 79µM*
Cc1nn(S(=O)(=O)c2ccc(Cl)cc2)c(C)c1S(=O)(=O)N1CCOCC1 | ? | -13 | nt | nt | 7% | -8%
CCC1CCCCN1S(=O)(=O)c1ccc(C(=O)Nc2nnc(C3=COCCO3)o2)cc1 (stereo unspecified) | -12% | -19 | nt | nt | 38% | 79µM*
O=C(O)CC(CCc1ccccc1)OC1OC(CO)C(O)C(O)C1O (stereo unspecified) | 8.9µM* | -68* | 25µM* | nt | ? | ?
Cc1[nH][nH]c(=O)c1N=Nc1ccc(Cl)cc1 | -13% | -3 | 14% | nt | 7% | -11%
NS(=O)(=O)c1ccc(N/N=C/c2ccccc2C(=O)O)c([N+](=O)[O-])c1 | -15% | -7 | ? | ? | -10% | 10%
Cc1ccc(S(=O)(=O)N(C)CC(=O)N2CCOCC2)cc1 | 79µM* | -4 | 15% | nt | ? | -6%
COc1ccc(CNC(=O)c2cnc3sc(N4CCC(C)CC4)nn3c2=O)c(OC)c1 | -7% | nt | nt | nt | 9% | 5%
CCC(=O)N1C2=C(c3ccccc3[C@@H]1CC(=O)Nc1ccc3ccccc3c1)[C@@H]1C(=O)N(c3ccccc3)C(=O)[C@@H]1[C@H](C)C2 | nt | nt | -2%[11.4 µM] | nt | nt | nt
CCN1CCN(c2ncc3c(n2)CCN(Cc2sccc2C)C3)CC1 | ? | nt | nt | nt | 21% | ?
S=c1[nH]nc(-c2ccc(Cl)cc2)n1CCCN1CCOCC1 | 10µM* | -2 | -3% | nt | 16% | 6%
CCn1c(-c2c[nH]c3ccccc23)n[nH]c1=S | 4µM* | nt | -9% | nt | -15% | 1%
CCC(CO)Oc1cc(NCc2ccc(O)cc2)c2ncn(C(C)C)c2c1 (stereo unspecified) | ? | -4 | nt | -5% | 10% | nt
S=c1[nH]nc(-c2ccc(Br)cc2)n1Cc1ccco1 | 56µM* | -17 | -13% | -7% | -17% | ?
COc1ccc(CNC(=O)C2CCCN(S(=O)(=O)c3ccc4c(ccn4C)c3)C2)c(OC)c1 (stereo unspecified) | -20% | nt | nt | nt | 14%[57 µM] | -12%
SMILES | JMJD2A Tudor | PI5P4K alpha inh | JMJD2E inh | L3MBTL1 inh | HP1b chromo inh | BAZ2B block
CN(CC(=O)Nc1ccccc1Cl)C(=O)CSc1nncn1C | -17% | 4 | nt | 6% | 21% | 5%
CC1=C(C(=O)NCc2ccccc2F)C2(CCCCC2)OC1=O | -15% | nt | nt | nt | 15% | -1%
CN1c2ccccc2C(C)(C)C12CCCC(=O)N2 (stereo unspecified) | ? | 0 | ? | -5% | 45% | 50µM*
C=CCNC(=S)N/N=C(\C)c1ccccn1 | 45µM* | nt | 8.9µM* | nt | 31% | 4.5µM*
Cc1ccc2c(c1)c1c(n2CC(O)CN2CCCCCC2)CCCC1 (stereo unspecified) | ? | 0 | nt | nt | ? | 35µM*
Cc1ccc(CNc2ncnc3onc(C)c23)cc1 | -17% | nt | nt | nt | 43% | 17%[57.1 µM]
C#CCOCCOCCOCCNc1nc(N2CCOCC2)nc(N2CCN(C(=O)[C@H](CCCCN)n3cc([C@@H](N)CC(C)C)nn3)CC2)n1 | -26% | 0 | 7% | 2% | 48% | -37%
COC(=O)CCCC(=O)N1CCCC(C(=O)c2ccc(OC)cc2C)C1 (stereo unspecified) | -10% | 0 | 3% | -9% | 24% | 7%
O=C(CNCC1(N2CCOCC2)CCCCC1)Nc1ccc(Cl)cc1 | -13% | 5 | 2% | -5% | 5% | -1%
COc1ccc(-c2n[nH]c(=S)n2Cc2ccccc2)cc1 | 25µM* | -9 | nt | -1% | 4% | -10%
